An excerpt weighted towards active compounds, which were near 7.3% of everything screened.
Vaccinia mCherry – qHTS for Stage-Specific Inhibitors of Vaccinia Orthopoxvirus: mCherry Reporter Primary qHTS; Vaccinia virus mCherry reporter infection, fluorescence; Potency, µM (titrated, usually from 36.5 µM), most hits filed as inhibitors; actives 0.63% (n = 310,000); calls by dose curve; tested in A549 cells; also: nearly all actives have a fitted effect of over 35% in size
VACV Venus inh – qHTS for Stage-Specific Inhibitors of Vaccinia Orthopoxvirus: Venus Reporter Primary qHTS | Vaccinia virus Venus reporter expression, fluorescence | actives 0.46% (n = 330,000) | Potency, µM (series often up to 36.5 µM), actives largely listed as inhibitors; calls by dose curve; tested in A549 cells; also: nearly all actives have a fitted effect of over 30% in size
FMDV inh – High Throughput Screening for Foot and Mouth Disease Virus Antivirals. FMDV antiviral cell-based qHTS. Potency, µM (doses to about 57.9 µM), most hits filed as inhibitors. actives 1.2% (n = 410,000); calls by dose curve; tested in HEK293T cells; also: read-out not given here; nearly all actives have a fitted effect of over 45% in size
HCV inhibitor – qHTS Assay for Inhibitors of Hepatitis C Virus (HCV); actives 3.4% (n = 340,000); Huh7.5.1 HCVcc-Cre infection, luciferase reporter, 44 h; Potency, µM (titrated, usually from 41.8 µM), usual class: inhibitors; active = well fitted inhibition curve with a large enough effect; inconclusive = small, poorly fitted or top-dose-only effect, or another doubt; inactive = no such curve, though single readings can be large or run the other way
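Infectious HCVcc-Cre (~0.5 moi) was added to cells just after compound, with cells seeded 4 h earlier at 1,000 per well. Luciferase activity after 44 h culture reported infection; substrate was incubated 15 min at room temperature before reading.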
HCMV inh – qHTS Assay for inhibitors of the human cytomegalovirus (HCMV); HFF cells, HCMV-luciferase reporter, 72 h; active compounds read low; actives 4.5% (n = 410,000); AID 1259415, 2018; activity change, negative = inhibition, % at 57.5 µM; in the data active = activity change below about -60%; inconclusive = no clear call, values can overlap the other calls; inactive = above about -39%
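Two-dose cell screen: HFF monolayers treated with compounds and infected with luciferase-expressing HCMV at 1 PFU/cell, 72 h at 37C, then lysed for luciferase measurement.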
Hits are given with their value; n = inactive; u = inconclusive; x = not tested or not shown; + = active, no number; [ ] = remark or other dose.

SMILES | Vaccinia mCherry | VACV Venus inh | FMDV inh | HCV inhibitor | HCMV inh
Cc1ccc(S(=O)(=O)NC(CCCNC(=O)OCc2ccccc2)C(=O)O)cc1 (configuration not stated) | x | x | x | x | n
CCCCN1C(=O)c2ccc(C(=O)Nc3cccc(C)c3C)cc2C1=O | n | n | n | n | n
COC(=O)C1=C(c2ccc(-c3ccccc3)c(F)c2)C[C@@H]2CC[C@H]1N2C(=O)N1CCc2cc(OC)c(OC)cc2C1 | u | u | u | u | n
Cc1ccc(S(=O)(=O)N2CCCCC2)cc1NC(=O)Nc1ccc(Cl)cc1Cl | n | n | u | n | n
CC1CCN(CC(=O)Nc2cccc(C(=O)Nc3cccc(C(F)(F)F)c3)c2)CC1 | n | u | n | 22µM | n
Cc1cc(C)cc(-n2ncc3c2CCCC3NC(=O)C2(C(N)=O)CC2)c1 (configuration not stated) | n | n | u | u | n
CC1CCC(C(C)C)C(OCC(O)CNC(C)c2ccccc2)C1 (configuration not stated) | 10µM | 10µM | u | u | -98.5
C=CC[C@H](CC(=O)N(CCO)Cc1ccccc1)C(=O)N[C@H](COC(=O)[C@@H](CC=C)CC(=O)OC(C)(C)C)Cc1c[nH]c2ccccc12 | u | 11µM | n | u | n
COc1cccc(-n2ccn(CC(=O)c3ccc(F)cc3)c(=O)c2=O)c1 | n | n | n | x | n
CC1(c2cccc(Br)c2)NC(=O)N(CC(=O)N2CCc3ccccc32)C1=O (configuration not stated) | n | n | n | 10µM | n
COc1ccc(CNC(=O)N(C)C[C@@H]2OCc3ccccc3-c3c(n(C)c4ccccc34)C(=O)N([C@@H](C)CO)C[C@@H]2C)cc1 | x | x | x | x | n
COc1cccc(OC)c1CN1CCC2(CCC(CNC(=O)c3ccn(C)n3)O2)CC1 (configuration not stated) | n | n | n | x | x
CCOC(=O)c1ccc(NC(=O)C2CCCN(c3ncnc4onc(C)c34)C2)cc1 (configuration not stated) | n | n | n | x | -74.5
CCCCN=CN1c2ccccc2-n2cccc2C1c1ccc(CC)cc1 (configuration not stated) | x | x | x | x | n
Cc1ccc2c(Cl)c(C(=O)NCC3CCCO3)sc2c1 (configuration not stated) | x | x | n | 2.24µM | n
CC(C)(C)C(=O)N1CCN(c2ccc(NC(=O)c3ccco3)cc2)CC1 | n | n | n | n | n
CCOc1ccccc1CNC(=O)c1ccc(NC(=O)N2CCSc3ncccc32)cc1 | n | n | u | x | +
COC(=O)c1cc(=O)n(CCc2ccccc2)c(=Nc2ccc(F)cc2)s1 | n | n | u | n | n
CCOC(=O)NC(=O)C(/C=N/c1sccc1C(=O)OC)=C(\C)O | n | n | u | 0.562µM | n
COc1cc(/C=C/C(=O)OCC(=O)N2CC3(C)CC2CC(C)(C)C3)ccc1O (configuration not stated) | n | n | u | n | -73.3
COc1ccc(C(c2c(C)[nH]n(-c3ccccc3)c2=O)c2c(C)[nH]n(-c3ccccc3)c2=O)cc1OC | n | n | n | n | n
Cc1ccc2nc(/C(C#N)=C\c3ccc(N4CCCCC4)c([N+](=O)[O-])c3)[nH]c2c1 | u | n | x | 7.1µM | -62
CN1CCN(c2ccc(NC(=O)c3cc4ccccc4o3)cc2)CC1 | x | x | n | u | n
O=C(Nc1cccc(Cl)c1)C1CCN(S(=O)(=O)Cc2ccccc2)CC1 | n | n | n | x | n
O=C(/C=C/c1ccc2ccccc2n1)N1CCN(S(=O)(=O)c2ccc(F)cc2)CC1 | x | x | u | n | -80.1
SMILES | Vaccinia mCherry | VACV Venus inh | FMDV inh | HCV inhibitor | HCMV inh
O=c1c(-c2ccc(Cl)cc2)nc2cnc(N3CCOCC3)nc2n1-c1ccccc1 | x | x | n | x | x
CC(C)OC(=O)c1ccc(NCc2cc(O)ccc2O)cc1 | u | n | 6.3µM | 3.5µM | -63
COc1cc2c(cc1OC)C(C)N(C(=O)Nc1ccc(F)cc1)CC2 (configuration not stated) | x | x | n | n | -101.6
COc1ccc2c(c1)[C@H]1[C@H](CO2)[C@H](c2ccccc2)[C@]2(C)C(=O)Nc3ccc(C)cc3C(=O)N12 | n | u | n | 11µM | n
CC(=O)Oc1ccc(N(C(C)=O)S(=O)(=O)c2cccs2)c2ccccc12 | n | n | 16µM | x | n
CCCC[C@@H](CNC)NC[C@H](Cc1ccc(O)cc1)NCCc1ccc(OCC)cc1 | u | 13µM | n | u | -85
Cc1cc(C)n(-c2ccc(C(=O)Nc3cccc(S(=O)(=O)N(C)C)c3)cc2)n1 | n | n | 22µM | 5µM | -96
CCSc1ncc(Cl)c(C(=O)Nc2nc3ccc(S(C)(=O)=O)cc3s2)n1 | n | n | n | x | n
CC(NC(=O)Nc1nnc(C(F)(F)F)s1)(C(F)(F)F)C(F)(F)F | 4µM | 2.5µM | u | 2.8µM | -98
COc1ccc(N(C(=O)c2cc3ccccc3oc2=O)C2C=CS(=O)(=O)C2)c(OC)c1 (configuration not stated) | n | n | n | n | -61.2
COC(=O)[C@H]1[C@H](CO)[C@H]2Cn3c(cccc3=O)[C@H]2N1Cc1ccccc1F | x | x | x | x | n
CCCCCCCNC(=O)C1(CC2CC(c3ccccc3)=NO2)CCNCC1 (configuration not stated) | n | u | n | 10µM | n
CCc1ccc(CN2CCC(C(=O)Nc3ccc(Oc4ccccc4)nc3)CC2)o1 | n | n | u | 11µM | -72
O=C1C2C3C=CC(C4CC34)C2C(=O)N1/N=C/c1ccc(-c2ccc([N+](=O)[O-])cc2)o1 (configuration not stated) | n | n | u | n | n
CC(=O)c1c(NC(=O)c2ccccc2)[nH]c(-c2ccccc2)nc1=S | n | n | n | n | -84.2
CCCn1c(O)c(/C=C2\C=NN=C2c2ccccc2)sc1=S | x | x | n | 10µM | n
CCc1ccc(CNC(=O)CN2C(=O)CCn3nc(-c4cn(C)c5ccccc45)cc32)cc1 | n | n | n | x | n
COc1cc2c(cc1OC)CN(C(=O)CSC1=NCCS1)CC2 | n | n | u | x | -69
O=C1CC(c2nc3ccccc3n2CCCCOc2ccccc2)CN1c1ccccc1Cl (configuration not stated) | n | n | n | x | n
C=CS(=O)(=O)c1c2cc(OC)ccc2nc2ccc(OC)cc12 | u | u | 28µM | u | u
CN(C)C(=O)c1ccc(-c2cc3c(Nc4ccc(OC(F)(F)F)cc4)nccc3n2C)cc1 | x | x | x | x | n
Cc1ccc(NC(=O)COc2ccccc2CNC(C)(C)CC(C)(C)C)cc1 | x | x | n | u | -64.7
Cc1ccc(CNC(=O)c2sc3ccc(S(=O)(=O)N4CCCCC4)cc3c2N)cc1 | x | x | x | 32µM | x
CSc1ccc(-c2nc(CSCC(=O)N3CCOCC3)c(C)o2)cc1 | x | x | u | u | -74
NC(CC(=O)NC(c1ccccc1)(c1ccccc1)c1ccccc1)C(=O)O (configuration not stated) | n | n | n | n | -69
CC(C)(C)OC(=O)N1CCC(c2c(C(=O)NCc3ccc4c(c3)OCO4)cnn2-c2ccc(F)cc2F)CC1 | n | n | n | x | n
CCOc1ccc(/C=C/c2nc(C#N)c(N3CCN(c4ccc(OC)cc4)CC3)o2)cc1 | n | n | n | x | n
CC1(C(=O)Nc2ccc3[nH]ncc3c2)CCN1C(=O)Cc1ccc(-c2ccccc2)cc1 (configuration not stated) | n | n | 40µM | x | u
C=C(c1ccc2cc(OC)ccc2c1)[C@H](C#N)C1CCCC1 | x | x | x | x | n

High-throughput results from PubChem.
